Where “and” joins values, the source holds several entries; their conditions need not be identical. Equal entries are not always repeated. Out of some 3,200 compounds screened, about 300 (9.4%) showed activity. The sample holds actives, similar compounds and a random draw of the others, so the mix is not that of the screen.
Test system: A673/TR/shEF
Test: cell viability (LOESS-normalised, relative to median of negative controls) (log2 ratio); higher = more viable cells (less compound effect), active = hit call of the paper (over 3 MAD below the median)
Settings: treatment time: 72 h
Method in brief: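 For three days, A673/TR/shEF Ewing sarcoma cells in 384-well plates (1,500 per well) were treated with library compounds at two or more concentrations or with DMSO controls, after doxycycline had been added or withheld 24 h beforehand to induce EWS-FLI1 shRNA knockdown. Viability was read by CellTiter-Glo luminescence on an Envision reader. The data were LOESS-corrected per plate, divided by the median of negative controls and log2-transformed.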

[1] = 0.25 µM, library screen: screen1, EWS-FLI1 expression: high (no doxycycline)
[2] = 0.25 µM, library screen: screen1, EWS-FLI1 expression: low (doxycycline-induced shRNA knockdown)
[3] = 2.5 µM, library screen: screen1, EWS-FLI1 expression: high (no doxycycline)
[4] = 2.5 µM, library screen: screen1, EWS-FLI1 expression: low (doxycycline-induced shRNA knockdown)
[5] = 0.025 µM, library screen: screen1, EWS-FLI1 expression: high (no doxycycline)
[6] = 0.025 µM, library screen: screen1, EWS-FLI1 expression: low (doxycycline-induced shRNA knockdown)
[7] = 25 µM, library screen: screen1, EWS-FLI1 expression: high (no doxycycline)
[8] = 25 µM, library screen: screen1, EWS-FLI1 expression: low (doxycycline-induced shRNA knockdown)
[9] = 0.25 µM, library screen: screen2, EWS-FLI1 expression: high (no doxycycline)
[10] = 0.25 µM, library screen: screen2, EWS-FLI1 expression: low (doxycycline-induced shRNA knockdown)
[11] = 2.5 µM, library screen: screen2, EWS-FLI1 expression: high (no doxycycline)
[12] = 2.5 µM, library screen: screen2, EWS-FLI1 expression: low (doxycycline-induced shRNA knockdown)
[13] = 0.025 µM, library screen: screen2, EWS-FLI1 expression: high (no doxycycline)
[14] = 0.025 µM, library screen: screen2, EWS-FLI1 expression: low (doxycycline-induced shRNA knockdown)
[15] = 25 µM, library screen: screen2, EWS-FLI1 expression: high (no doxycycline)
[16] = 25 µM, library screen: screen2, EWS-FLI1 expression: low (doxycycline-induced shRNA knockdown)
[17] = 0.103 µM, library screen: screen3, EWS-FLI1 expression: high (no doxycycline)
[18] = 0.103 µM, library screen: screen3, EWS-FLI1 expression: low (doxycycline-induced shRNA knockdown)
[19] = 0.308 µM, library screen: screen3, EWS-FLI1 expression: high (no doxycycline)
[20] = 0.308 µM, library screen: screen3, EWS-FLI1 expression: low (doxycycline-induced shRNA knockdown)
[21] = 0.926 µM, library screen: screen3, EWS-FLI1 expression: high (no doxycycline)
[22] = 0.926 µM, library screen: screen3, EWS-FLI1 expression: low (doxycycline-induced shRNA knockdown)
[23] = 2.8 µM, library screen: screen3, EWS-FLI1 expression: high (no doxycycline)
[24] = 2.8 µM, library screen: screen3, EWS-FLI1 expression: low (doxycycline-induced shRNA knockdown)
[25] = 8.3 µM, library screen: screen3, EWS-FLI1 expression: high (no doxycycline)
[26] = 8.3 µM, library screen: screen3, EWS-FLI1 expression: low (doxycycline-induced shRNA knockdown)
[27] = 25 µM, library screen: screen3, EWS-FLI1 expression: high (no doxycycline)
[28] = 25 µM, library screen: screen3, EWS-FLI1 expression: low (doxycycline-induced shRNA knockdown)

Measured: cell viability (log2)

COS(C)(=O)=O
inactive: [1] 0.0621 | [2] 0.0487 | [3] 0.0611 | [4] -0.0183

O=P(O)(O)Cc1ccccc1
active: [3] -0.281 | [4] -0.453 | [7] -0.356 | [8] -1.06
inactive: [5] 0.115 | [6] -0.0367 | [1] 0.209 | [2] -0.089

CC12CCC3C(CC=C4CC(OS(=O)(=O)O)CCC43C)C1CCC2=O (configuration not stated)
inactive: [9] 0.0737 | [10] -0.00205 | [11] 0.0312 | [12] 0.0129

CC[C@@]1(O)C[C@H](O[C@H]2C[C@H](N(C)C)[C@H](O)[C@H](C)O2)c2c(cc3c(c2O)C(=O)c2c(O)cccc2C3=O)[C@H]1C(=O)OC
inactive: [1] 0.0584 and -0.0862 | [2] -0.00295 and 0.0558
active: [3] -1.99 and -0.594 | [4] -0.405 and -0.193

CCC1(O)CC(OC2CC(N(C)C)C(O)C(C)O2)c2c(cc3c(c2O)C(=O)c2c(O)cccc2C3=O)C1C(=O)OC (configuration not stated)
inactive: [13] -0.0129 | [14] 0.0193 | [9] 0.135 | [10] -0.0369
active: [11] -0.409 | [12] -0.0756 | [15] -4.23 | [16] -3.71

CC[C@@]1(O)C[C@H](OC2C[C@@H](N(C)C)C(O)C(C)O2)c2c(cc3c(c2O)C(=O)c2c(O)ccc(O)c2C3=O)[C@H]1C(=O)OC (some centres not stated)
active: [3] -0.221
inactive: [1] 0.0817 | [2] 0.158 | [4] 0.00788

Cc1o[nH]c(=O)c1CC(N)C(=O)O (configuration not stated)
inactive: [9] 0.115 | [10] 0.0119 | [11] 0.0854 | [12] 0.0272

COc1ccc2c3c1O[C@H]1C(=O)CC[C@@]4(O)C(C2)N(CC2CC2)CCC314 (some centres not stated)
inactive: [9] 0.143 | [10] 0.0949 | [11] -0.028 | [12] 0.00345

C[C@]12CCC3C(CC[C@H]4C[C@@H](Cl)CC[C@]34C)C1CCC2=O (some centres not stated)
inactive: [1] 0.0861 | [2] 0.0822 | [3] 0.109 | [4] 0.0908

CC1CC(Cl)CCC1C(=O)OC(C)(C)C (configuration not stated)
inactive: [1] -0.0203 | [2] 0.0889 | [3] 0.151 | [4] 0.103

Cn1c(=O)c2c(ncn2CCCl)n(C)c1=O
inactive: [1] 0.086 | [2] -0.0151 | [3] -0.000593 | [4] 0.00538

CC(=O)O[C@H]1C[C@@H](OC(C)=O)C(C)(C)C2C[C@@H](OC(C)=O)[C@]3(C)C(CC[C@@]4(C)[C@H](c5ccoc5)C[C@H]5O[C@]543)[C@]21C (some centres not stated)
inactive: [1] 0.134 | [2] 0.0408 | [3] 0.129 | [4] 0.147

C[C@@H]1O[C@H](C[N+](C)(C)C)C[C@H]1O
inactive: [9] 0.143 | [10] 0.0741 | [11] 0.116 | [12] -0.0161

CCCN(CCC)C1CCc2cccc(O)c2C1 (configuration not stated)
inactive: [9] 0.114 | [10] 0.0781 | [11] 0.143 | [12] 0.0595

CC(C)[C@]12O[C@H]1[C@@H]1O[C@@]13[C@@]1(C)CCC4=C(COC4=O)[C@@H]1C[C@@H]1O[C@@]13C2=O
active: [1] -2.66 | [2] -3.01 | [3] -3.24 | [4] -2.91

CC(C)c1ccc2c(c1O)CCC1C3=C(CCC21C)C(=O)OC3 (configuration not stated)
inactive: [1] 0.0257 | [2] 0.104 | [3] 0.151 | [4] 0.343

O=C1C(Cl)=C(Cl)C(=O)C(Cl)=C1Cl
inactive: [1] 0.0885 | [2] 0.0373 | [3] 0.114 | [4] 0.156

ClC1C(Cl)C(Cl)C(Cl)C(Cl)C1Cl (configuration not stated)
inactive: [1] 0.118 | [2] 0.0584 | [3] 0.159 | [4] -0.0362

C[N+]1(C)C2CC(OC(=O)[C@H](CO)c3ccccc3)CC1C1OC12 (some centres not stated)
inactive: [9] 0.208 | [10] 0.126 | [11] 0.131 | [12] 0.157

CCNC(=O)[C@H]1O[C@@H](n2cnc3c(N)ncnc32)[C@H](O)[C@@H]1O
inactive: [9] 0.186 | [10] 0.0998 | [11] 0.0806 | [12] 0.122

COc1cccc2c1cc([N+](=O)[O-])c1c(C(=O)O)cc3c(c12)OCO3
active: [3] -0.209
inactive: [1] 0.0105 | [2] 0.00257 | [4] -0.0027

COc1c2c(cc3c1OCO3)CCN(C)C2
inactive: [1] 0.00337 | [2] -0.0221 | [3] 0.133 | [4] 0.0446

CC(N)Cc1c[nH]c2ccccc12 (configuration not stated)
inactive: [9] 0.229 | [10] 0.175 | [11] 0.0609 | [12] 0.105

CCn1cnc2c(Nc3cccc(Cl)c3)nc(N[C@@H]3CCCC[C@@H]3N)nc21
active: [11] -0.199
inactive: [9] 0.222 | [10] 0.14 | [12] -0.0222

C[C@H]1C[C@@H](O)[C@]2(O)[C@@]13CC(=O)OC[C@@]2(C)[C@](C)(O)C(=O)C3
inactive: [1] 0.0914 | [2] -0.0111 | [3] 0.0806 | [4] 0.024

CN[C@@H]1C[C@H]2O[C@@](C)([C@@H]1OC)n1c3ccccc3c3c4c(c5c6ccccc6n2c5c31)C(=O)NC4
active: [5] -2.08 | [6] -1.86 | [1] -3.68 | [2] -3.78 | [3] -4.25 | [4] -4.31 | [7] -4.11 | [8] -4.31

CC(=O)O[C@H]1C[C@@H](OC(C)=O)C(C)(C)C2C[C@@H](OC(C)=O)[C@]3(C)C(CC[C@@]4(C)[C@H](c5ccoc5)C(=O)[C@H]5O[C@]543)[C@]21C (some centres not stated)
inactive: [1] 0.0663 | [2] 0.135 | [3] 0.0399 | [4] 0.171

c1ccc2c(c1)cc1ccc3cccc4ccc2c1c34
inactive: [1] 0.0949 | [2] 0.14 | [3] 0.11 | [4] 0.179

Cc1c(N)nc(C(CC(N)=O)NCC(N)C(N)=O)nc1C(=O)NC(C(=O)NC(C)C(O)C(C)C(=O)NC(C(=O)NCCc1nc(-c2nc(C(=O)NCCC[S+](C)C)cs2)cs1)C(C)O)C(O[C@@H]1O[C@@H](CO)[C@@H](O)[C@H](O)[C@@H]1O[C@H]1O[C@H](CO)[C@@H](O)[C@H](OC(N)=O)[C@@H]1O)c1cnc[nH]1 (some centres not stated)
inactive: [17] 0.0914 | [18] 0.135 | [19] 0.115 | [20] 0.0961 | [21] 0.0288 | [22] 0.0331 | [23] 0.152 | [24] 0.1 | [25] 0.12 | [26] 0.0649 | [27] 0.18 | [28] 0.0742

O=C(CCCN1CCC2(CC1)C(=O)N(CCc1ccc(N=C=S)cc1)CN2c1ccccc1)c1ccc(F)cc1
inactive: [9] 0.156 | [10] 0.15 | [11] 0.122 | [12] 0.0672

CC1(C(=O)O)C2CCC(O2)C1(C)C(=O)O (configuration not stated)
active: [7] -0.932 | [8] -0.597
inactive: [5] 0.144 | [6] -0.0798 | [1] 0.0748 | [2] -0.099 | [9] 0.137 | [10] 0.0724 | [3] -0.00382 | [4] -0.0912 | [11] 0.0145 | [12] 0.0152

C[C@@]12C(=O)OC(=O)[C@]1(C)[C@H]1CC[C@@H]2O1
inactive: [5] 0.0446 | [6] 0.00348 | [1] 0.0474 | [2] -0.0807 | [9] 0.254 | [10] 0.0884 | [3] 0.0534 | [4] 0.0478 | [11] 0.0871 | [12] 0.00613 | [7] 0.0285 | [8] -0.0214

N[C@@]1(C(=O)O)CC[C@@H](C(=O)O)C1
inactive: [9] 0.102 | [10] 0.109 | [11] 0.101 | [12] 0.133

S=C(NC1CCCCC1)N1CCC(c2cnc[nH]2)CC1
inactive: [9] 0.127 | [10] 0.0827 | [11] 0.121 | [12] 0.058

CCC(C)c1cnc(CC(C)C)c(=O)n1O (configuration not stated)
inactive: [1] 0.088 | [2] 0.0724 | [3] 0.0675 | [4] 0.0404

CCOC(=O)c1cncn1C(C)c1ccccc1 (configuration not stated)
inactive: [17] 0.148 | [18] 0.103 | [19] 0.128 | [20] 0.0765 | [21] 0.0647 | [22] 0.0966 | [23] 0.203 | [24] 0.0919 | [25] 0.131 | [26] 0.046 | [27] 0.154 | [28] 0.157

N#C/C(=C\c1cccc(O)c1)C(=O)O
inactive: [1] 0.0765 | [2] 0.115 | [3] 0.0856 | [4] 0.0942

CC[C@H]1CN2CCc3cc(OC)c(OC)cc3[C@@H]2C[C@@H]1C[C@H]1NCCc2cc(OC)c(OC)cc21
active: [9] -0.895 | [10] -0.442 | [3] -1.08 | [4] -0.152 | [11] -2.19 | [12] -1.21 | [15] -2.91 | [16] -1.84
inactive: [13] 0.187 | [14] 0.0478 | [1] 0.11 | [2] 0.116

COc1cc2c(cc1O)CCNC2C (configuration not stated)
inactive: [1] -0.0405 | [2] -0.0233 | [3] 0.0226 | [4] 0.0664

COc1cc2c(cc1OC)C(C)NCC2 (configuration not stated)
inactive: [1] 0.121 | [2] 0.123 | [3] 0.193 | [4] 0.143

Reference: the supplement of paper PMC6089552
